This note sets out measurements from PubChem BioAssay (EPA / NIEHS).

The nature of assay [1]: ATG_E_Box_CIS: Attagene CIS-FACTORIAL HepG2 Assay for human Enhancer Box (E-box) (AID 2282936). The settings on record: HepG2 E-box cis-reporter transcription, actives raise or lower the signal. In outline: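 Measured 24 h post-dosing in HepG2 cells transfected with multiple cis-regulated reporter units, signal being reporter mRNA induction detected by fluorescent RT-PCR with capillary electrophoresis; gain or loss fitted against DMSO.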

The nature of assay [2]: ATG_EGR_CIS: Attagene CIS-FACTORIAL HepG2 Assay for human Early Growth Response 1 (EGR1) (AID 2282938). The settings on record: HepG2 Attagene CIS-FACTORIAL EGR reporter mRNA; actives raise or lower the signal. In outline: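 Multiplexed cis-reporter system in human hepatoma HepG2 cells, transiently transfected. Cells are dosed for 24 h; reporter transcripts are amplified, fluorescently tagged and sized by capillary electrophoresis, with DMSO as negative control.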

Assay [3] is described as follows: ATG_M_19_CIS: Attagene CIS-FACTORIAL HepG2 Assay for M19 Transcription Factor (Internal Marker) (AID 2282939). To be noted: HepG2 Attagene CIS-FACTORIAL M19 internal marker reporter; actives raise or lower the signal. In outline:
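Chemical-treated HepG2 (24 h) with MRTU constructs; reporter transcripts detected by fluorescent RT-PCR fragment analysis on capillary electrophoresis. Internal background marker, DMSO as baseline.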

Assay [4] in a line: ATG_ERE_CIS: Attagene CIS-FACTORIAL HepG2 Assay for Estrogen Response Element (ERE) (AID 2282940). To be noted: HepG2 ERE cis-reporter, Attagene RNA transcript; actives raise or lower the signal. In outline:
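Human liver cells (HepG2) bearing transiently transfected, promoter-regulated reporter units were exposed 24 h. Reporter mRNA induction was detected by capillary electrophoresis of labelled RT-PCR products and fitted bidirectionally to DMSO.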

Assay [5] in a line: ATG_Ets_CIS: Attagene CIS-FACTORIAL HepG2 Assay for human Erythroblast Transformation Specific (ETS) (AID 2282941). To be noted: HepG2 ETS cis-reporter transcription, actives raise or lower the signal. In outline:
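Endogenous transcription factor activity read as reporter mRNA via RT-PCR and capillary electrophoresis, with gain or loss fitted bidirectionally against DMSO. Human HepG2 liver cells, transiently transfected CIS reporter constructs, 24 h exposure.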

Assay [6] deals with Hepatocyte nuclear factor 3-beta (Homo sapiens) (UniProt Q9Y261). Nature of the assay: ATG_FoxA2_CIS: Attagene CIS-FACTORIAL HepG2 Assay for human Forkhead box A2 (FOXA2) (AID 2282942). The settings on record: HepG2 cis-reporter transcription factor activity, 24 h; actives raise or lower the signal. In outline: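 Multiplexed cis-element reporter assay in transiently transfected HepG2. Twenty-four hours post-dosing, RNA was reverse-transcribed, amplified, FAM-labelled, HpaI-digested and separated by CE. Activity gain or loss relative to DMSO.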
Chain of Hepatocyte nuclear factor 3-beta (Homo sapiens) (Q9Y261 whole entry, looked up): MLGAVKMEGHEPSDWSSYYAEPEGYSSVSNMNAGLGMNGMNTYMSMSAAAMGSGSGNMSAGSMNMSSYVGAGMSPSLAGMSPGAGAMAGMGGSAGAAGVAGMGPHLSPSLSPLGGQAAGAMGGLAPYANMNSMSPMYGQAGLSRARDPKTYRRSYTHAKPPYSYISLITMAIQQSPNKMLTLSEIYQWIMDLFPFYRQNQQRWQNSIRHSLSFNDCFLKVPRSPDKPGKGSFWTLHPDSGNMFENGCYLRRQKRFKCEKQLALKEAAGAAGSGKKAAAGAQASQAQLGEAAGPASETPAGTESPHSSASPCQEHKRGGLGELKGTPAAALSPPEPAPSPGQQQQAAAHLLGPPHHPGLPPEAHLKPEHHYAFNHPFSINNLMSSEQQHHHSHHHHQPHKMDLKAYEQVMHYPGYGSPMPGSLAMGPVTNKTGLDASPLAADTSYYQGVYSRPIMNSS

Assay [7] is described as follows: ATG_FoxO_CIS: Attagene CIS-FACTORIAL HepG2 Assay for human Forkhead box O (FoxO) (AID 2282943). The settings on record: HepG2 Attagene cis-reporter, FoxO element, mRNA; actives raise or lower the signal. In outline: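 HepG2 cells transiently transfected with cis-promoter-driven multiple reporter transcription units; 24 h after chemical dosing, reporter mRNA quantified by RT-PCR, fluorescent primer extension, HpaI digestion and capillary electrophoresis. Bidirectional fitting versus DMSO baseline.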

A short description of assay [8]: ATG_GATA_CIS: Attagene CIS-FACTORIAL HepG2 Assay for human GATA Binding Protein (AID 2282944). The settings on record: HepG2 GATA cis-element reporter, Attagene multiplex mRNA; actives raise or lower the signal. In outline:
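Transfected cis-reporter HepG2 cells were treated with chemicals for 24 hours. Total RNA was then converted to cDNA, amplified with reporter-specific primers and analysed by fluorescent capillary electrophoresis, using DMSO-treated wells as baseline.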

The nature of assay [9]: ATG_GLI_CIS: Attagene CIS-FACTORIAL HepG2 Assay for human Zinc Finger Protein GLI1 (AID 2282945). The settings on record: HepG2, Attagene cis-factorial reporter mRNA, GLI element; actives raise or lower the signal. In outline: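 HepG2 cells transiently transfected with cis-promoter multiplexed reporter units report endogenous transcription factor activity. After 24 h chemical exposure, reporter mRNA was quantified by RT-PCR, 6-FAM labelling, HpaI digestion and capillary electrophoresis, with bidirectional fitting against DMSO.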

The target of assay [10] is Bile acid receptor (Homo sapiens) (UniProt Q96RI1). Description: ATG_IR1_CIS: Attagene CIS-FACTORIAL HepG2 Assay for human Nuclear Receptor Subfamily 1 Group H Member 4 (NR1H4), IR1 submotif (AID 2282946). The settings on record: IR1 reporter transcription, actives raise or lower the signal. In outline:
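Readout: reporter transcript levels by RT-PCR with fluorescent capillary electrophoresis, from HepG2 cells transiently transfected with multiplexed cis-regulated reporters and dosed 24 h. Gain- or loss-of-signal fitted versus DMSO negative control.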

Assay [11] in a line: ATG_GRE_CIS: Attagene CIS-FACTORIAL HepG2 Assay for human Glucocorticoid Response Elements (GRE) (AID 2282947). The settings on record: HepG2 GRE cis-reporter, Attagene multiplex mRNA; actives raise or lower the signal. In outline: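 HepG2, transient cis-reporter transfection, 24 h. Reporter mRNA: RT-PCR then CE, fluorescence. Fit both directions vs DMSO.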
A short description of assay [12]: ATG_ISRE_CIS: Attagene CIS-FACTORIAL HepG2 Assay for human Interferon Regulatory Factor 1 (IRF1) binding to an Interferon-Stimulated Response Element (ISRE) (AID 2282948). The settings on record: HepG2 ISRE cis-reporter (Attagene), mRNA transcription readout; actives raise or lower the signal. In outline: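 Endogenous transcription factor activity read as reporter transcript abundance via RT-PCR and capillary electrophoresis. HepG2 cells transiently transfected, 24 h chemical exposure. Gain or loss fitted against DMSO baseline.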

Assay [13] in a line: ATG_M_32_CIS: Attagene CIS-FACTORIAL HepG2 Assay for M32 Transcription Factor (Internal Marker) (AID 2282949).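 Note: background control marker of the multiplexed CIS panel rather than a real target.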 To be noted: HepG2 Attagene cis-factorial M32 reporter, mRNA; actives raise or lower the signal. In outline: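 Transient MRTU transfection of HepG2; 24 h compound treatment; TriZol RNA, oligo(dT) RT, reporter PCR, 6-FAM primer extension, HpaI cut, CE. Gain/loss of signal vs DMSO.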

Assay [14] in a line: ATG_M_06_CIS: Attagene CIS-FACTORIAL HepG2 Assay for M06 Transcription Factor (Internal Marker) (AID 2282950). The settings on record: HepG2 Attagene CIS-FACTORIAL M06 internal marker reporter; actives raise or lower the signal. In outline: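 Cells (HepG2, transiently carrying cis-driven reporter units) receive chemical for 24 h before RNA isolation. Reporter cDNA is PCR-amplified, FAM-labelled by primer extension, HpaI-digested and sized on a capillary analyser.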

Assay [15] addresses Hypoxia-inducible factor 1-alpha (Homo sapiens) (UniProt Q16665). Description: ATG_HIF1a_CIS: Attagene CIS-FACTORIAL HepG2 Assay for human Hypoxia Inducible Factor 1 (HIF1A) (AID 2282951). The settings on record: HepG2 Attagene cis-factorial HIF1a reporter transcription; actives raise or lower the signal. In outline:
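Cis-element reporter constructs were transiently transfected into HepG2 cells, which were treated for 24 h; reporter RNA was reverse-transcribed, amplified, labelled and resolved by capillary electrophoresis.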

Assay [16] concerns the target Hepatocyte nuclear factor 6 (Homo sapiens) (UniProt Q9UBC0). Nature of the assay: ATG_HNF6_CIS: Attagene CIS-FACTORIAL HepG2 Assay for human Hepatocyte Nuclear Factor 6 (HNF6) (AID 2282952). To be noted: HepG2 Attagene cis-factorial HNF6 reporter transcription; actives raise or lower the signal. In outline:
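Readout: fluorescent reporter-transcript fragments resolved by capillary electrophoresis after RT-PCR, reflecting endogenous factor activity in transfected HepG2. Exposure 24 h. Gain or loss of signal fitted bidirectionally against DMSO.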

Assay [17] has as its target Heat shock factor protein 1 (Homo sapiens) (UniProt Q00613). Nature of the assay: ATG_HSE_CIS: Attagene CIS-FACTORIAL HepG2 Assay for human Heat Shock Transcription Factor 1 (HSE) (AID 2282953). To be noted: HepG2 HSE cis-reporter, Attagene RNA transcription; actives raise or lower the signal. In outline:
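Liver-derived HepG2 cells carry transiently introduced multiple reporter units governed by cis promoters. Reporter RNA measured 24 h post-dose through reverse transcription, PCR amplification, fluorescent labelling and capillary electrophoresis, normalised to DMSO.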

The nature of assay [18]: ATG_MRE_CIS: Attagene CIS-FACTORIAL HepG2 Assay for human Metal Responsive Element (MRE) (AID 2282954). To be noted: HepG2 MRE cis-reporter transcription, Attagene multiplex; actives raise or lower the signal. In outline: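 Readout: capillary electrophoresis of 6-FAM-labelled, HpaI-digested RT-PCR reporter products. System: HepG2 cells carrying transient multiplexed cis reporters, dosed 24 h. Analysis: bidirectional fit, DMSO baseline.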

Assay [19] can be described thus: ATG_M_61_CIS: Attagene CIS-FACTORIAL HepG2 Assay for M61 Transcription Factor (Internal Marker) (AID 2282937). The settings on record: HepG2 Attagene CIS-FACTORIAL M61 internal marker reporter; actives raise or lower the signal. In outline:
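Multiplexed reporter mRNA assay, HepG2 human hepatoma cells, 24 h treatment. Signal: FAM-labelled, HpaI-digested RT-PCR fragments by CE. Fit: bidirectional, baseline DMSO.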

A short description of assay [20]: ATG_PBREM_CIS: Attagene CIS-FACTORIAL HepG2 Assay for human Phenobarbital-responsive Enhancer Module (PBREM) (AID 2282955). To be noted: HepG2 PBREM cis-reporter, Attagene multiplexed transcription; actives raise or lower the signal. In outline: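 Multiplexed cis-reporter readout in human hepatoma HepG2 cells; PBREM-regulated transcript quantified after 24 h exposure by fluorescent RT-PCR fragment analysis. Signal changes up or down fitted relative to DMSO.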

The source made the active and inactive calls. Rule for the calls: active = hit-call score of the fitted dose curve at least 0.9, where 1 is the maximum; inactive = score below 0.9.

Chain of Heat shock factor protein 1 (Homo sapiens) (Q00613 whole entry, looked up): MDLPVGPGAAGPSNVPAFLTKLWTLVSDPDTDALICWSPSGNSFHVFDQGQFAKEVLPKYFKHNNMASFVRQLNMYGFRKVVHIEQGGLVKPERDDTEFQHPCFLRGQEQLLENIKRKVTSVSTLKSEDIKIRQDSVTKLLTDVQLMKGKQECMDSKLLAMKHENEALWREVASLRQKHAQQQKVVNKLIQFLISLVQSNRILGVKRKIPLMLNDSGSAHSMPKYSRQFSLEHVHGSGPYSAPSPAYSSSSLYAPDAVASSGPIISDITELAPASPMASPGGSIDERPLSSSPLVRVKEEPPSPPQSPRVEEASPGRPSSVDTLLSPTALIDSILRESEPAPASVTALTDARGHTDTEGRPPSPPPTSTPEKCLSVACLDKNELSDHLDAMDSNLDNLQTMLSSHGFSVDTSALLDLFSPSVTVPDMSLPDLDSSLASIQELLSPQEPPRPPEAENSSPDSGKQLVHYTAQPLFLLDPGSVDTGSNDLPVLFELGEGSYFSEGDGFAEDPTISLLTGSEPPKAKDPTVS
Chain of Hepatocyte nuclear factor 6 (Homo sapiens) (Q9UBC0 whole entry, looked up, the tested form may be a part): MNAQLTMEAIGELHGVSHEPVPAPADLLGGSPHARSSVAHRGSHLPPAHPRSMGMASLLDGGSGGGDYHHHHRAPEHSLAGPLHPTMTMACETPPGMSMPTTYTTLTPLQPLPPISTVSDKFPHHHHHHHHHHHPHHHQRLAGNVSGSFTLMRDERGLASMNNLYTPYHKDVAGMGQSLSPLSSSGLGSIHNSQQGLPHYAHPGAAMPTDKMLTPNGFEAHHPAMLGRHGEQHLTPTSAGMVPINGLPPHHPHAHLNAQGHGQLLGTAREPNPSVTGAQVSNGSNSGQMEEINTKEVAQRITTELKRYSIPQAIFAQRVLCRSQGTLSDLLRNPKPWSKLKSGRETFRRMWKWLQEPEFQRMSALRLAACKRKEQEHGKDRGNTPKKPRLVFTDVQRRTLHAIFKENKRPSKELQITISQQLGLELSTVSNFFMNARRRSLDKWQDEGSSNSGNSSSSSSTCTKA
Chain of Hypoxia-inducible factor 1-alpha (Homo sapiens) (Q16665 whole entry, looked up): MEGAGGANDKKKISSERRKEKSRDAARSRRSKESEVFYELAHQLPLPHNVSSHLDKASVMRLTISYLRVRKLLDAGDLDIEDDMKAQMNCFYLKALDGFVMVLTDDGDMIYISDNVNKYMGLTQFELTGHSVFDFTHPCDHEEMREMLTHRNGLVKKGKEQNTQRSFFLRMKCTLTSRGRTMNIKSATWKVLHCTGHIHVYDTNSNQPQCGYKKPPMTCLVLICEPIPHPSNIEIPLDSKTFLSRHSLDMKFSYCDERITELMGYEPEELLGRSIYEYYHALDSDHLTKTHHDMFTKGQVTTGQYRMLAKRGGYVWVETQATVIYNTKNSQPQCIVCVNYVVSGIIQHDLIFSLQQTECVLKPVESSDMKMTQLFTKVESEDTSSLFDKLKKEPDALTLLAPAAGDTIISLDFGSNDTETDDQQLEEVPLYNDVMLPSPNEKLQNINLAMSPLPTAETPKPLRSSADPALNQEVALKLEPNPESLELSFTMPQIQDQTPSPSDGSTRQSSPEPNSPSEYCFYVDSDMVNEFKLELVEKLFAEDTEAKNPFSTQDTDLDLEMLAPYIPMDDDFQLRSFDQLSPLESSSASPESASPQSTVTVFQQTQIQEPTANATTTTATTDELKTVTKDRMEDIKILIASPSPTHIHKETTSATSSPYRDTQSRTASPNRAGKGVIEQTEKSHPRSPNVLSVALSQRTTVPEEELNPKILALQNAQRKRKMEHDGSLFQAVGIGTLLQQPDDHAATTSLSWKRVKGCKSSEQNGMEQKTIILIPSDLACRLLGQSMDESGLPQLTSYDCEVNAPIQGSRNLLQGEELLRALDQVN
Chain of Bile acid receptor (Homo sapiens) (Q96RI1 whole entry, looked up): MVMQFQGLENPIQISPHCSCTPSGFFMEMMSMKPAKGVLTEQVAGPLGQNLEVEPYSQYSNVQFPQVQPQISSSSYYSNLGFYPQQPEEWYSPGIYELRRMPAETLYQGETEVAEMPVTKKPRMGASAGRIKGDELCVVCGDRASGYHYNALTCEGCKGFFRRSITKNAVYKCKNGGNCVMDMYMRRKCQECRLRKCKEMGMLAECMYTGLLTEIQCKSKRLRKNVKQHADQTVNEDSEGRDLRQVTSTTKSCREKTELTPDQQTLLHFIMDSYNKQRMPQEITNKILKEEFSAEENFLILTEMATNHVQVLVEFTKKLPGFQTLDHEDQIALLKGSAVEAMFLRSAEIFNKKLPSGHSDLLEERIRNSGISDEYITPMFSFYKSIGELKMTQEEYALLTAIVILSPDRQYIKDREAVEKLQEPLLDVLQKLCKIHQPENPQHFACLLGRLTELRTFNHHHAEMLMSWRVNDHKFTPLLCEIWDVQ

`CC(CCO)CCc1ccccc1` (stereo not given): the outcome in [1], in assay [2], in [3], in [5], in [6] and in assay [7] was inactive. The molecule was classed as inactive in [8], in assay [9], in assay [10], in assay [11], in [12] and in assay [13]. Further, the molecule was called inactive in assay [14], in assay [15], in assay [16], in assay [17] and in [18]. For the same molecule, in [4], the AC50 (as a rule, the concentration at which the activity in the assay is half-maximal) was 24.2 µM (active).
Turning to `COCCOCCOCCOCCOCCO`, the result in assay [1], in assay [19], in assay [2], in assay [5], in assay [6] and in assay [7] was inactive. Further, the result in assay [9], in assay [11], in assay [12], in assay [13], in assay [14] and in assay [15] was inactive. The result in [16], in assay [17], in [18] and in assay [20] was inactive.
Consider `CC(C)(CO)[N+](=O)[O-]`, for which the outcome in [1], in [19], in assay [2], in assay [5], in assay [6] and in assay [7] was inactive. For the same molecule, the result in assay [8], in [9], in [11], in assay [12], in assay [13] and in assay [14] was inactive. In addition, the molecule was classed as inactive in assay [15], in assay [16], in assay [17] and in assay [18].
With `CC[Si](OC(C)=O)(OC(C)=O)OC(C)=O`, the outcome in assay [1], in [19], in assay [2], in [4], in assay [5] and in assay [6] was inactive. The molecule was classed as inactive in [7], in [8], in [9], in assay [12], in assay [13] and in [14]. Moreover, the call in assay [15], in [16], in assay [17] and in assay [18] was inactive. Besides, the AC50 in assay [20] was 18.7 µM (active).
For `CCCc1ccccc1O`, the result in [1], in assay [19], in assay [2], in assay [5], in assay [6] and in assay [7] was inactive. The molecule was classed as inactive in assay [8], in assay [9], in [12], in [13], in [14] and in assay [16]. Moreover, the molecule was called inactive in assay [18] and in [20].
For `CCCCCCCCCCN`, the outcome in [1], in assay [19], in assay [2], in assay [5], in [6] and in [7] was inactive. For the same molecule, the molecule was classed as inactive in assay [8], in assay [9], in [12], in assay [13], in [14] and in assay [16]. Further, the outcome in assay [17] and in [18] was inactive.
